Experimental data taken from paper PMC7862700, “An all-to-all approach to the identification of sequence-specific readers for epigenetic DNA modifications on cytosine”.

Assays:
Experiment in all cases: DAPPL (digital affinity profiling via proximity ligation, sequencing); 10 mM Tris-HCl pH 7.5, 50 mM NaCl, 1 mM DTT, 4% glycerol, room temperature, 30 min; GST-TFs on glutathione beads, 16-mer random dsDNA library, 0.1% formaldehyde crosslink after washing; high values mean tight binding
Conditions in all cases: protein: recombinant; tags: N-terminal GST; dsDNA, one strand shown
FLI1 = target: T1, FLI1 (Homo sapiens, UniProt Q01543 1-452)
T1 sequence: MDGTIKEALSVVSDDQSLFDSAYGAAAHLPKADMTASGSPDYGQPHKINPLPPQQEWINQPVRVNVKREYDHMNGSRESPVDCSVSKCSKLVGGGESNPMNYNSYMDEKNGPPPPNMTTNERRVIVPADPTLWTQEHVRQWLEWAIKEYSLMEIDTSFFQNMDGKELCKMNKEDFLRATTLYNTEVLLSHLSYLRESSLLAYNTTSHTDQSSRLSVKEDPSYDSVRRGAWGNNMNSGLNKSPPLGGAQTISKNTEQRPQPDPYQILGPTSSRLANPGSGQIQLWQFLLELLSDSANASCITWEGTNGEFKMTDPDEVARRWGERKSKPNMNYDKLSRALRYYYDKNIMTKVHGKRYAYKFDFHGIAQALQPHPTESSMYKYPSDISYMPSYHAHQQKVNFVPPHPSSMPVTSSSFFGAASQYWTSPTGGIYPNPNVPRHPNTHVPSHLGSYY
How it was run: (§1)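 After expression in yeast as GST fusions, human transcription factors were bound to glutathione beads, DNA-barcoded and mixed with a tag-only sample. The pools were incubated with 200 nmole of a 16-mer random double-stranded DNA library in Tris/NaCl/DTT/glycerol buffer (30 min, room temperature), washed and crosslinked with 0.1% formaldehyde. Proximity ligation with BsaI/T4 ligase ran for 1 h at 37 °C, before PCR amplification and sequencing on an Illumina NextSeq500. Binding signal is a hexamer's read frequency for a factor divided by its frequency for the tag-only sample.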

GABPA = target: T2, GABPA (Homo sapiens, UniProt Q06546 1-454)
T2 sequence: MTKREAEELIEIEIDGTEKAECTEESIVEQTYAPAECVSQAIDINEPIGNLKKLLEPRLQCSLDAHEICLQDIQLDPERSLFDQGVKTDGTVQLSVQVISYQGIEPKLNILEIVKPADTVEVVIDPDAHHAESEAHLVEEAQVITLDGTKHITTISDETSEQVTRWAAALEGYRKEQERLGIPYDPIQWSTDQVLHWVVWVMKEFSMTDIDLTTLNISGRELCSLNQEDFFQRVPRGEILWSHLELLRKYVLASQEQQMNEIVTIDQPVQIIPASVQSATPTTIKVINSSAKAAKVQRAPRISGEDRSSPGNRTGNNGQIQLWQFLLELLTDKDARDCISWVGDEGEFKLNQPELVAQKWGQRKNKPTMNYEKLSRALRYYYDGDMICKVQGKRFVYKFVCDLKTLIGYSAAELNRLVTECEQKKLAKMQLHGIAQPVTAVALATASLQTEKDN
How it was run: as §1

ERG = target: T3, ERG (Homo sapiens, UniProt P11308 1-479)
T3 sequence: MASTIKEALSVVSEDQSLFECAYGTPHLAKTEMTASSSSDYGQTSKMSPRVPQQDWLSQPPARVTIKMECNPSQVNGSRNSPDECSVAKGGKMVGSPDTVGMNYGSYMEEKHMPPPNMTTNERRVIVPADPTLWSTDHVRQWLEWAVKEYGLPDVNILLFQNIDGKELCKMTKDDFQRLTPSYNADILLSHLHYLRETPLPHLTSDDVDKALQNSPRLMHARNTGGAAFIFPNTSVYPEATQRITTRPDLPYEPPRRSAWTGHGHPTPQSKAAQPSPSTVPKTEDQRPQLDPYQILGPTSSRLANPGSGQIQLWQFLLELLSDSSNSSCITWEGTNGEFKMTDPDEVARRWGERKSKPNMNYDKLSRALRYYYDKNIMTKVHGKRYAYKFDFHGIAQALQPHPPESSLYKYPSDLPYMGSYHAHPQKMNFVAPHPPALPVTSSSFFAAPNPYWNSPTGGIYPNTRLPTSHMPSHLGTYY
How it was run: as §1

ELF1 = ELF1 (Homo sapiens, UniProt P32519 1-619)
Chain of ELF1 (P32519 whole entry): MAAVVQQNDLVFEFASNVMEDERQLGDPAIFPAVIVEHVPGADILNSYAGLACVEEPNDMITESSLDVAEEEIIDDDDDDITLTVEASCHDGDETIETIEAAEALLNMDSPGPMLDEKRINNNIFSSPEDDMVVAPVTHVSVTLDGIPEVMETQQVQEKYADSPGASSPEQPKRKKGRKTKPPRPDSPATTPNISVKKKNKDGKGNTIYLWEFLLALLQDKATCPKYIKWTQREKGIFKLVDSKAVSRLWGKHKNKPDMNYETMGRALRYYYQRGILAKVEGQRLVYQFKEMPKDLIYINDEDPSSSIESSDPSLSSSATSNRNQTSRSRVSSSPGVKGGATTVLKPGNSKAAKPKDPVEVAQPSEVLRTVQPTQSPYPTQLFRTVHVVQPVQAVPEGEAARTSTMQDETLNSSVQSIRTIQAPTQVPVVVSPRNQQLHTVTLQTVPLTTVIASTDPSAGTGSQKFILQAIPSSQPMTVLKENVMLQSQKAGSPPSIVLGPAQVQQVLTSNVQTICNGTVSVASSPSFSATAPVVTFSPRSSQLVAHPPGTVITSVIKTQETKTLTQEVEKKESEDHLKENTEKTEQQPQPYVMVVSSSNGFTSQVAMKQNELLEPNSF
How it was run: as §1

SPIB = SPIB (Homo sapiens, UniProt Q01892 1-262)
Chain of SPIB (Q01892 whole entry): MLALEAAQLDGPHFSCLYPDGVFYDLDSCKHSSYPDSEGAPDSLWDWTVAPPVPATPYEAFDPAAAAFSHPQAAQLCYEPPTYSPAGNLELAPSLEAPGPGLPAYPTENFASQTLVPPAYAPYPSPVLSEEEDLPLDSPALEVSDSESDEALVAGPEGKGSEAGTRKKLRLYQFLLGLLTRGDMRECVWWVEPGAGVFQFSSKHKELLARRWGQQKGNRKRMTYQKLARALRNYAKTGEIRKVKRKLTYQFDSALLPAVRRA
How it was run: as §1

ETV5 = ETV5 (Homo sapiens, UniProt P41161 1-510)
Chain of ETV5 (P41161 whole entry): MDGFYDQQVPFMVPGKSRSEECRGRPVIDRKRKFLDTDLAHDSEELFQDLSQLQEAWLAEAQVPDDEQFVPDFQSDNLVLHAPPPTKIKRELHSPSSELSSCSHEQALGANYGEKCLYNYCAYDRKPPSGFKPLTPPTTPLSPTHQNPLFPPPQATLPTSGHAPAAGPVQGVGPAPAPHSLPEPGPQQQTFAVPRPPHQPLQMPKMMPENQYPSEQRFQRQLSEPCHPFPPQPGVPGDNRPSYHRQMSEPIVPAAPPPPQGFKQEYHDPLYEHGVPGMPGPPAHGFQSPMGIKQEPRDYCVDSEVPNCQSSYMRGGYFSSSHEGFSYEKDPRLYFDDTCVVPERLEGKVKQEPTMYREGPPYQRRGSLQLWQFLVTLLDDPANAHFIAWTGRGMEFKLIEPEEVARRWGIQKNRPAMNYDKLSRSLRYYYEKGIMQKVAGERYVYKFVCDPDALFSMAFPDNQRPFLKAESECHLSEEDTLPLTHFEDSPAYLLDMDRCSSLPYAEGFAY
How it was run: as §1

SPIC = target: T4, SPIC (Homo sapiens, UniProt Q8N5J4 1-248)
T4 sequence: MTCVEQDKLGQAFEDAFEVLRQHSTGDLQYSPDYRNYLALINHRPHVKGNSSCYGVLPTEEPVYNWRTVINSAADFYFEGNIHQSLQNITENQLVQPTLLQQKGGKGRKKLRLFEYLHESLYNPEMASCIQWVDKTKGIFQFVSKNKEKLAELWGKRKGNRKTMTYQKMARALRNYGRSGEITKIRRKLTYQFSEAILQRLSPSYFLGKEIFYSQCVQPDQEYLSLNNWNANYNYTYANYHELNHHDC
How it was run: as §1

ELF4 = ELF4 (Homo sapiens, UniProt Q99607 1-663)
Chain of ELF4 (Q99607 whole entry): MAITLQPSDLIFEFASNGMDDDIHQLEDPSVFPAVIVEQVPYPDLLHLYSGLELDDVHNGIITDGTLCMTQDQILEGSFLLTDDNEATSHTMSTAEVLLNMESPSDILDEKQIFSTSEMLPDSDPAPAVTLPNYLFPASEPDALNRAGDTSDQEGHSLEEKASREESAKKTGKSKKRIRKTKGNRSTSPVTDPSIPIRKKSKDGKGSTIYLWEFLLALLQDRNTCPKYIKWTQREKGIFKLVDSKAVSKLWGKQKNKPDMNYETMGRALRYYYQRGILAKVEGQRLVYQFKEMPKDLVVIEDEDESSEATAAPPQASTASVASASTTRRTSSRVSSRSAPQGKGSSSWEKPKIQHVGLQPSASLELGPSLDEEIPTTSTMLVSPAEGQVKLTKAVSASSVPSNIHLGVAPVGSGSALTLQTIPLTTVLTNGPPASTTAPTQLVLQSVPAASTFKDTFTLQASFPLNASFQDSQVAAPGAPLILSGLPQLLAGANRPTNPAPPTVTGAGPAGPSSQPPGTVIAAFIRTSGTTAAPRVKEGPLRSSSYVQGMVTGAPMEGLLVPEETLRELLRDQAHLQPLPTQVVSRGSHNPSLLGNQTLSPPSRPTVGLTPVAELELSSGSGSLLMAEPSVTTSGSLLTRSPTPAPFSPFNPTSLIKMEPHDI
How it was run: as §1

ETV1 = ETV1 (Homo sapiens, UniProt P50549 1-477)
Chain of ETV1 (P50549 whole entry): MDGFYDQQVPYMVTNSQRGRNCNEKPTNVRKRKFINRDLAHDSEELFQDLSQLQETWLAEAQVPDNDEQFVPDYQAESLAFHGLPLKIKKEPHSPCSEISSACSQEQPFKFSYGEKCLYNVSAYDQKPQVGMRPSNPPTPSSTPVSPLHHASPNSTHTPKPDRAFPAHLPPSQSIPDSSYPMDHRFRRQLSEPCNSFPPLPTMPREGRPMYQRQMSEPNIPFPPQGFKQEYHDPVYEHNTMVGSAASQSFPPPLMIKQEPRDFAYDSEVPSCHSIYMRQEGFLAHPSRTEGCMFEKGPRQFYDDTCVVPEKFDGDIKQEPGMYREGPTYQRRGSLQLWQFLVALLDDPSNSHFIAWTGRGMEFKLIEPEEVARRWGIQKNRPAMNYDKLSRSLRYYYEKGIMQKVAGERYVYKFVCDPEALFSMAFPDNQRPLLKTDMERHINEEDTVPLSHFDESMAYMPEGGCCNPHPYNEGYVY
How it was run: as §1

ETV3L = target: T5, ETV3L (Homo sapiens, UniProt Q6ZN32 1-361)
T5 sequence: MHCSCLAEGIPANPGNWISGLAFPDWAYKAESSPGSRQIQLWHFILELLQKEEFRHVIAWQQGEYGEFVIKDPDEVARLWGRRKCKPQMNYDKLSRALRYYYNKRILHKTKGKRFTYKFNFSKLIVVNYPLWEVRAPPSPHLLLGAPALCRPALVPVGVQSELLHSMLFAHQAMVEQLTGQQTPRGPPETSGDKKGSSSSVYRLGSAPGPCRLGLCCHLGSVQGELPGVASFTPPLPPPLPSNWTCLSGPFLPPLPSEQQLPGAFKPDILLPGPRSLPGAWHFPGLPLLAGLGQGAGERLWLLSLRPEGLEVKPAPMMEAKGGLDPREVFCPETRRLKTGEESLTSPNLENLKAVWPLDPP
How it was run: as §1

ETV6 = ETV6 (Homo sapiens, UniProt P41212 1-452)
Chain of ETV6 (P41212 whole entry): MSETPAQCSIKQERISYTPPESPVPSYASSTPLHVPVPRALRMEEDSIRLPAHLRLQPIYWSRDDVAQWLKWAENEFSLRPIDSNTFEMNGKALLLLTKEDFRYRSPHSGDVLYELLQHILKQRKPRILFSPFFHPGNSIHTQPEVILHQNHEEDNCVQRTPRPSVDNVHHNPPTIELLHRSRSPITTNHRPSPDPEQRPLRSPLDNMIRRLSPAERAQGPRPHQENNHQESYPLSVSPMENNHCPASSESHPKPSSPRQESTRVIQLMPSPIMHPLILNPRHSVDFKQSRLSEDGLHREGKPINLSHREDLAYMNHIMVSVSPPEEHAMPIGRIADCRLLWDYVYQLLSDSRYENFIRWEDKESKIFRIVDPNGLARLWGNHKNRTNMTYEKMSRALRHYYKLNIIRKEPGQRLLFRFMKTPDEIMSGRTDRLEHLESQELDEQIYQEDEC
How it was run: as §1

GGCTCG
binding signal (FLI1): 1.06 fold enrichment (6-mer frequency, TF over GST control) | binding signal (GABPA): 1.02 fold enrichment (6-mer frequency, TF over GST control) | binding signal (ERG): 1.02 fold enrichment (6-mer frequency, TF over GST control) | binding signal (ELF1): 1.05 fold enrichment (6-mer frequency, TF over GST control) | binding signal (SPIB): 1.12 fold enrichment (6-mer frequency, TF over GST control) | binding signal (ETV5): 1.01 fold enrichment (6-mer frequency, TF over GST control) | binding signal (SPIC): 1.12 fold enrichment (6-mer frequency, TF over GST control) | binding signal (ELF4): 1.06 fold enrichment (6-mer frequency, TF over GST control) | binding signal (ETV1): 1.01 fold enrichment (6-mer frequency, TF over GST control) | binding signal (ETV3L): 1.09 fold enrichment (6-mer frequency, TF over GST control) | binding signal (ETV6): 1.06 fold enrichment (6-mer frequency, TF over GST control)
